Six compounds from PubChem BioAssay can be followed below.

“And” between values parts separate entries of the source, which are not always exact repeats. Equal entries are not always repeated. The source made the active and inactive calls. Unless noted, how the calls were made is not given here.

Assay [1] can be described thus: compounds binding Alexa647 anti-His antibody – biochemical, small-molecule microarray, 635 nm fluorescence, artefact control for SMM control protein annotation, primary screen (AID 1128).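 Further: score merges feature fluorescence with signal-to-noise for each printed compound spot.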 The conditions noted are these: higher = more signal.
Assay [2] concerns Human papillomavirus type 1a E7 protein (residues 1-88). The experiment in a line: HPV1a E7 small-molecule binders, primary screen, biochemical, small-molecule microarray, residues 1-88, 635 nm (AID 1129). The conditions noted are these: small-molecule microarray binding, fluorescence 635 nm; higher = more signal.
Assay [3] deals with Focal adhesion kinase 1 (Homo sapiens) (UniProt Q05397). In words: PTK2 protein binding on printed compound slides – biochemical, small-molecule microarray, 635/667 nm fluorescence, BSA, DTT, primary screen (AID 1130).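 Further: composite of spot emission at 667 nm and signal to noise over triplicate slides.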 The settings on record: 635 nm fluorescence, higher = more signal.
Assay [4] concerns Fibrinogen (Alexa647-labelled). In words: Alexa647-fibrinogen binding to printed small molecules – biochemical, small-molecule microarray, 635/667 nm fluorescence, artefact control for SMM control-protein annotation, profiling panel (AID 1131).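 Further: z-score merges 667 nm fluorescence with per-spot signal-to-noise over triplicate slides.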 The settings on record: fibrinogen-A647 binding fluorescence, higher = more signal.
For assay [5], the target named is Follistatin (Homo sapiens) (UniProt P19883). In words: FST protein binding to printed compounds – biochemical, small-molecule microarray, 635/667 nm fluorescence, primary screen (AID 1132). The conditions noted are these: 635 nm fluorescence, higher = more signal.
Assay [6] has as its target Fibroblast growth factor 2 (Homo sapiens) (UniProt P09038). The experiment in a line: basic fibroblast growth factor binding to printed compounds – biochemical, small-molecule microarray, 635/667 nm fluorescence, primary screen (AID 1133). The settings on record: FGF2, fluorescence 635/667, higher = more signal.
The nature of assay [7]: JC-1 mitochondrial potential readout, lung cancer cells – cell-based, A549, JC-1 fluorescence, basal, 24 h, 100 nL, profiling panel (AID 1138).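 Further: A549 lung adenocarcinoma cells under basal conditions with no added stimulus; test concentration not given here.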 The conditions noted are these: higher = more signal.
The next assay concerns Lefty1. In words: Lefty1 protein binding to printed compounds – biochemical, small-molecule microarray, 635/667 nm fluorescence, primary screen (AID 1139). The settings on record: fluorescence 635/667, higher = more signal.
The test system of assay [8] is wheat germ agglutinin (Triticum aestivum), Alexa647-labelled. The experiment in a line: Alexa647-WGA lectin binding to printed small molecules – biochemical, small-molecule microarray, 635/667 nm fluorescence, artefact control for SMM control-protein annotation, profiling panel (AID 1140).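 Further: score merges 667 nm feature emission with signal to noise over triplicate slides.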 The conditions noted are these: WGA-A647 binding, 635 nm fluorescence, higher = more signal.

The target in assay [9] is Luciferin 4-monooxygenase (Photinus pyralis) (UniProt P08659). In words: inhibition of purified Photinus pyralis luciferase – biochemical, luminescence, purified enzyme, 2006 set, primary screen (AID 1141).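 Further: cell-free assay with purified firefly luciferase at 100 ng per well in PBS; test concentration not given here.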 The conditions noted are these: purified firefly luciferase, SteadyGlo luminescence, 30 min; higher = more signal, called active from +8 up or from −8 down.
The test system of assay [10] is Wnt5a (protein binding on small-molecule microarray). The experiment in a line: small molecules binding Wnt5a protein – biophysical, small-molecule microarray, 635/667 nm fluorescence, primary screen (AID 1142).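 Further: fluorescence read at 667 nm with signal to noise per printed feature.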 The settings on record: 635 nm fluorescence, higher = more signal.
Assay [11] is described as follows: ATP-based viability of Huh7 replicon cells – cell-based, CellTiter-Glo luminescence, basal, 48 h, cytotoxicity control for HCV replication inhibitor project, primary screen (AID 1143).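 Further: Huh7 hepatoma cells carrying a hepatitis C replication reporter with no stimulus; test concentration not given here.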 The conditions noted are these: higher = more signal, called active from +8 up or from −8 down.
Assay [12] in a line: Pseudomonas biofilm growth suppression – PAO1 strain, BacTiter-Glo luminescence, LB-PBS, primary screen (AID 1144). The conditions noted are these: P. aeruginosa PAO1 biofilm, 12 h, higher = more signal.
A short description of assay [13]: basal CRE-LacZ reporter activity in PC12 – cell-based, unstimulated, primary screen (AID 1145). The conditions noted are these: no forskolin, luminescence, 4.5 h, higher = more signal, called active from +8 up or from −8 down.
Assay [14] in a line: forskolin-driven CRE-LacZ activity in PC12 – cell-based, CRE-LacZ reporter, forskolin-stimulated, primary screen (AID 1146).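 Further: PC12 cells with 6xCRE LacZ reporter stimulated by forskolin 10 µM; beta-galactosidase reporter signal reflecting CREB driven transcription.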 The settings on record: luminescence, 4.5 h, higher = more signal, called active from +8 up or from −8 down.
Assay [15] concerns the target Streptavidin (Streptomyces avidinii) (UniProt P22629). In words: compounds binding control protein streptavidin – biophysical, small-molecule microarray, 635/667 nm fluorescence, artefact control for SMM compound annotation, primary screen (AID 1147).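 Further: signal reflects streptavidin binding to arrayed compounds as a control protein.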 The settings on record: higher = more signal.
Assay [16] is described as follows: probe aInhba binding on compound microarray – biochemical, small-molecule microarray, 635/667 nm fluorescence, primary screen (AID 1148).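 Further: score merges 667nm spot fluorescence with signal-to-noise for antibody binding to printed compounds.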 The conditions noted are these: higher = more signal.
Assay [17] addresses Torsin-1A (Homo sapiens) (UniProt O14656). In words: TOR1A wild-type binding on microarray – cell lysate, small-molecule microarray, lysate, 635/667 nm, primary screen (AID 1149). The conditions noted are these: COS7 hTOR1A-WT lysate, 635 nm fluorescence, higher = more signal.
Assay [18] has the same target. The experiment in a line: torsin A mutant lysate binding on microarrays – cell lysate, small-molecule microarray, COS7 lysate, 635/667 nm fluorescence, primary screen (AID 1150).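 Further: score pools 667 nm emission and signal to noise measuring lysate protein binding.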 The settings on record: COS7 hTOR1A mutant lysate, 635 nm fluorescence, higher = more signal.
In assay [19] the test system is Sonic hedgehog protein (Shh). The experiment in a line: Sonic hedgehog microarray binding compounds – biochemical, small-molecule microarray, 635/667 nm fluorescence, primary screen (AID 1151).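 Further: Shh protein binding to compounds spotted on small-molecule microarray slides; score combines spot fluorescence intensity with signal-to-noise across triplicate slides.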 The conditions noted are these: 635 nm fluorescence, higher = more signal.

Streptavidin (Streptomyces avidinii), sequence (P22629 whole entry, looked up): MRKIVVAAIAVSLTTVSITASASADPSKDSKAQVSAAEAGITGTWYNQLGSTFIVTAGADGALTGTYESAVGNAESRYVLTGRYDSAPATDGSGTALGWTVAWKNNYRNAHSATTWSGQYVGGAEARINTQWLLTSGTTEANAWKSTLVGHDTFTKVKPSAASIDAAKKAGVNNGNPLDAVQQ
Torsin-1A (Homo sapiens), sequence (O14656 whole entry, looked up): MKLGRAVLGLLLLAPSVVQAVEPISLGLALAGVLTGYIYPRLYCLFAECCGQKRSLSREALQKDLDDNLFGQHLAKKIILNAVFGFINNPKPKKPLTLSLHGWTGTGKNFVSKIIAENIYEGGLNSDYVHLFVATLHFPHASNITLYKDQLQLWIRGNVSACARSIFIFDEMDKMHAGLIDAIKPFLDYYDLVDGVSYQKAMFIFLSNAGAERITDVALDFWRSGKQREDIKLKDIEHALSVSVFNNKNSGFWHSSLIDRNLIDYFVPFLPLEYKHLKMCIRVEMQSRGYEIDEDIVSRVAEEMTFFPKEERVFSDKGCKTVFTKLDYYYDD
Luciferin 4-monooxygenase (Photinus pyralis), sequence (P08659 whole entry, looked up): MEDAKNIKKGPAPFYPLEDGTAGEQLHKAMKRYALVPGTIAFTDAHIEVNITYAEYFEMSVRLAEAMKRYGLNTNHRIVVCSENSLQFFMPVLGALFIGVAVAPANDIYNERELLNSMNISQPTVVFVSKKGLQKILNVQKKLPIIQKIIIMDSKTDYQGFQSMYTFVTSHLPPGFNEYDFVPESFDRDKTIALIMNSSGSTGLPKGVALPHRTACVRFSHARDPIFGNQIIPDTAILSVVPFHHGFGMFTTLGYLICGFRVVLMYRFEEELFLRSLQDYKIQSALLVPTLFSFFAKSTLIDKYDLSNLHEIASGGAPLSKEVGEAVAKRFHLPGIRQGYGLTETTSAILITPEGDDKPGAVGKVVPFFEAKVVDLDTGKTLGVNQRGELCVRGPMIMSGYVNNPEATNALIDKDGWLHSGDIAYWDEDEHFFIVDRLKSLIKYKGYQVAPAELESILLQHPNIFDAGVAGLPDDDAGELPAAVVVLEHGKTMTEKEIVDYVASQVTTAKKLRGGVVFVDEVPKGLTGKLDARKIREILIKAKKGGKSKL
Follistatin (Homo sapiens), sequence (P19883 whole entry, looked up): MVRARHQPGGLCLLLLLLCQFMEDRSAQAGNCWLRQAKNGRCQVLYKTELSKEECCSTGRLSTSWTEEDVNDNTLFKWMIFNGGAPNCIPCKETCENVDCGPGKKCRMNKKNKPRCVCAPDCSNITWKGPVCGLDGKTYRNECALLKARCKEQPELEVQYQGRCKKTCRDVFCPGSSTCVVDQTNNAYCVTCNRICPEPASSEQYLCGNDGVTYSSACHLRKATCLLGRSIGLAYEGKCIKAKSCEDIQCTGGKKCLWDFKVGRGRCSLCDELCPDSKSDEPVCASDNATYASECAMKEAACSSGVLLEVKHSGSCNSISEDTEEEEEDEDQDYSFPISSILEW
Fibroblast growth factor 2 (Homo sapiens), sequence (P09038 whole entry, looked up): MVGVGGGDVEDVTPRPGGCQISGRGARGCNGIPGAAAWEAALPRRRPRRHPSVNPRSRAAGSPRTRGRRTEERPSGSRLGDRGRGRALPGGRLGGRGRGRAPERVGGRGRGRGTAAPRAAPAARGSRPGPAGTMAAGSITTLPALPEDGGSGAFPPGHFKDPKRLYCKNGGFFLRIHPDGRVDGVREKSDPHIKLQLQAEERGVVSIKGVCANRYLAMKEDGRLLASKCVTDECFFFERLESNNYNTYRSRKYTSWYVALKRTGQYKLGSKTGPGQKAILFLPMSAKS
Focal adhesion kinase 1 (Homo sapiens), sequence (Q05397 whole entry, looked up): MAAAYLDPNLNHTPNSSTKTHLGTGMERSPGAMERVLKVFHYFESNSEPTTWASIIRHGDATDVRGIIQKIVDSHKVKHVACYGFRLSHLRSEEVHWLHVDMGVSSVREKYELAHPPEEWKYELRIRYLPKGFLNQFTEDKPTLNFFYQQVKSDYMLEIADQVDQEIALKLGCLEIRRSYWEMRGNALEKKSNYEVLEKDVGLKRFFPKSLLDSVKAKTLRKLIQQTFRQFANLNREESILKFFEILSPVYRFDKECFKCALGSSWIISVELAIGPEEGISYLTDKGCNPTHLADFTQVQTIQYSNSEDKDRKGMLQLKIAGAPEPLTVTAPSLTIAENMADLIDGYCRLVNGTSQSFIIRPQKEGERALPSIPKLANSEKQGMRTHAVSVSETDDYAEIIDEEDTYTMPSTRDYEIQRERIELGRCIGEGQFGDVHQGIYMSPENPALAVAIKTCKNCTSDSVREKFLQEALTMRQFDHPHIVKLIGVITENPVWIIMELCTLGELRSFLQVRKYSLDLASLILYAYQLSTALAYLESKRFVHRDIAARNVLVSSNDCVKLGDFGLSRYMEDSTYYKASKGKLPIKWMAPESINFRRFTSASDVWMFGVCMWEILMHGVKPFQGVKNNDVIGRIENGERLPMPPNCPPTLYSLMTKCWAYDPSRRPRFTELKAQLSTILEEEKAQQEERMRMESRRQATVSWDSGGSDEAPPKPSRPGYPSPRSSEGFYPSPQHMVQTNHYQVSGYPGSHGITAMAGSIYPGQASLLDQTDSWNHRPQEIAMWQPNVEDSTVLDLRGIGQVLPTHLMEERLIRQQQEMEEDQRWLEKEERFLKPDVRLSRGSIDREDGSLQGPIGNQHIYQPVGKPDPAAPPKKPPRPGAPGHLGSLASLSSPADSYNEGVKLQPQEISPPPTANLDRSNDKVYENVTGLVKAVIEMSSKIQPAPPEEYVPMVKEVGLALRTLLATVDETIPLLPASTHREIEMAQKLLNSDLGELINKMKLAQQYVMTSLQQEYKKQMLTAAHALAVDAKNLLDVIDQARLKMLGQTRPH

With `C=C[C@@H](OC)[C@H](O)c1ccc(OCCO)cc1`, the composite z-score in assay [1] is 3.17 and -0.401; in assay [2] it was -0.875 and -0.95; in assay [3], 0.005 and -0.754; in [4], -1.95 and -1.4; in assay [5] it was -0.286 and -0.426; in [6] it was -0.333 and -0.692. Moreover, the composite z-score was -0.545 and -0.201 with Lefty1; 1.26 and -0.543 in assay [8]; -0.825 and -0.361 in assay [10]; -0.912 and -1.1 in assay [15]; -0.271 and -0.128 in assay [16]; -1.95 and -1.96 with Torsin-1A (Homo sapiens) [17]. The composite z-score with Torsin-1A (Homo sapiens) [18] is -2.39 and -0.212; in assay [19], 0.18 and -0.247. Also, the z-score in assay [7] was 0.27 and -0.142; in assay [9] it was -3.43 (inactive) and -3.1 (inactive); in [11], 0.423 (inactive) and -2.25 (inactive); in assay [12], -0.765 (inactive) and -0.622 (inactive); in [13], -0.883 (inactive) and -0.184 (inactive); in [14], -0.812 (inactive) and -1.15 (inactive).
Regarding `CCN1C(=O)[C@H]2[C@H]3[C@H](O)[C@H](O)CC(=NOC[C@@H](O)COCc4ccco4)[C@@H]3CC[C@H]2C1=O`, the composite z-score was -0.48 and 2.77 in assay [1]; -1.11 and -1.61 in assay [2]; -0.406 and -0.591 in assay [3]; -0.852 and -0.943 in assay [4]; 1.34 and -0.205 in assay [5]; 1.66 and -0.129 in [6]. The composite z-score is 1.44 and 0.31 in the assay with Lefty1; -0.559 and -0.746 in assay [8]; 0.0867 and 0.192 in assay [10]; -0.503 and -0.321 in assay [15]; -0.324 and -0.15 in [16]; 3.48 and 0.374 with Torsin-1A (Homo sapiens) [17]. Besides, the composite z-score with Torsin-1A (Homo sapiens) [18] is 3.12 and 0.272; in assay [19] it was 2.1 and 1.78. Also, the z-score in assay [7] is -0.254 and -1.57; in assay [9], -0.0037 (inactive) and 0.33 (inactive); in assay [11], 0.343 (inactive) and 0.422 (inactive); in [12], -1.34 (inactive) and -0.00909 (inactive); in assay [13], -0.746 (inactive) and 1.6 (inactive); in assay [14] it was 0.463 (inactive) and 0.503 (inactive).
On to `CC(C)=CCCC(C)=CCON=C1C[C@@H](O)[C@@H](O)[C@@H]2[C@@H]3C(=O)N([C@@H](C)c4ccccc4)C(=O)[C@@H]3CC[C@H]12`, for which the composite z-score in assay [1] amounted to 0.798; in assay [2] it was 1.01; in assay [3], 0.89; in assay [4] it was 0.558; in [5], 0.676; in assay [6], 0.364. For the same compound, the composite z-score in the assay on Lefty1 is 0.581; in assay [8] it was 0.324; in assay [10], 0.111; in [15], 0.0138; in assay [16], -0.233; in the assay with Torsin-1A (Homo sapiens) [17] it was 0.594. The composite z-score was found to be 0.26 in the assay with Torsin-1A (Homo sapiens) [18] and 1.18 in assay [19]. The z-score in assay [7] was 0.824; in assay [9], -0.677 (inactive); in assay [11], -3.97 (inactive); in assay [12] it was 1.09 (inactive); in [13], -0.295 (inactive); in [14], -0.323 (inactive).
As for `C[N+](C)(C)CCCCCCNC(=O)[C@@H]1C[C@@H]2C(=O)N[C@@H](CCCC[N+](C)(C)C)C(=O)N2[C@@H]1c1ccc(O)cc1`, the composite z-score in assay [1] is 0.582 and 1.21; in [2], -0.694 and 0.212; in [3] it was -0.169 and -0.133; in [4] it was -1.44 and -0.95; in assay [5], 1.39 and 1.34; in [6], 1.47 and 1.44. In addition, the composite z-score was 0.914 and 1.04 in the assay on Lefty1; -0.187 and -0.088 in assay [8]; 0.107 and -0.0086 in [10]; -0.392 and -0.129 in assay [15]; -0.128 and -0.0375 in assay [16]; 0.854 and -0.609 with Torsin-1A (Homo sapiens) [17]. Further, the composite z-score with Torsin-1A (Homo sapiens) [18] was 0.0983 and -0.498; in assay [19] it was 1.61 and 2.12. The z-score in assay [7] is -0.0687 and -0.662; in assay [9], 0.547 (inactive) and 0.58 (inactive); in assay [11] it was 0.0047 (inactive) and 0.0071 (inactive); in assay [12] it was -0.424 (inactive) and -0.439 (inactive); in [13], -0.532 (inactive) and -1.08 (inactive); in assay [14], -1.2 (inactive) and 0.128 (inactive).
Turning to `C[C@@H]1CC[C@H]2C(=O)NC[C@@H](O)CN2[C@H]1c1ccc(Br)cc1`, the composite z-score in [1] is -0.035 and -0.372; in assay [2] it was -0.165 and -0.298; in [3] it was 0.0377 and -0.438; in assay [4], -0.0102 and 0.0552; in assay [5] it was -0.175 and -0.142; in assay [6], 0.0825 and 0.314. Also, the composite z-score was 0.396 and 0.0488 in the assay with Lefty1; -0.2 and -0.0411 in assay [8]; -0.0755 and 0.0111 in assay [10]; -0.161 and -0.289 in assay [15]; -0.0762 and -0.128 in [16]; 0.0335 and 0.266 with Torsin-1A (Homo sapiens) [17]. Moreover, the composite z-score with Torsin-1A (Homo sapiens) [18] was 0.0464 and -0.352; in assay [19], 0.264 and -0.0212. For the same compound, the z-score in assay [7] is -0.386 and 1.68; in assay [9], 0.29 (inactive) and -0.467 (inactive); in [11], 0.3 (inactive) and 0.139 (inactive); in assay [12] it was 0.721 (inactive) and 0.543 (inactive); in [13], 0.649 (inactive) and 0.108 (inactive); in assay [14], 0.797 (inactive) and 0.187 (inactive).
With `C=CCN(Cc1ccccc1)C(=O)C1N(CCCCCCO)C(=O)C2C(C(=O)O)C3C=CC21O3` (stereo not given), the composite z-score in assay [1] is 0.193 and -0.664; in assay [2] it was -0.363 and -0.297; in assay [3] it was 0.0147 and -0.339; in [4] it was -0.923 and -1.99; in assay [5], -1.42 and -1.07; in assay [6], -1.88 and -2.94. Besides, the composite z-score with Lefty1 was -1.84 and -1.78; in assay [8], -0.834 and -0.785; in assay [10], -1.02 and -1.77; in assay [15], -1.02 and -1.77; in assay [16], -0.159 and -0.21; with Torsin-1A (Homo sapiens) [17] it was -3.02 and -4.56. Further, the composite z-score with Torsin-1A (Homo sapiens) [18] is -2.45 and 0.914; in assay [19], -1.62 and -1.85. Besides, the z-score in assay [7] was -0.38 and 0.344; in assay [9], 1.01 (inactive) and 1.33 (inactive); in [11], -0.118 (inactive) and 0.533 (inactive); in assay [12], -0.12 (inactive) and -1.45 (inactive); in [13], -1.31 (inactive) and -1.44 (inactive); in assay [14], -0.665 (inactive) and -0.279 (inactive).
